# Results taken from the supplement of paper PMC7411640.
# Where a name gives a salt, the structure may show the parent alone.
# System: MDA-MB-468
# Assay: phospho-S6 immunofluorescence (DAPI-normalised), per-plate z-score; higher = higher phospho-S6 signal (less pathway suppression)
# Conditions: 24 h
# Experimental: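 GPCR-targeted compound library (MedChemExpress HY-L006) tested on MDA-MB-468 PTEN-null TNBC cells in 384-well plates at 0.1, 1 or 10 uM, combined with vehicle, GDC0941 450 nM or lapatinib 1 uM, for 24 h. Phospho-S6 (S240/244) immunofluorescence normalised to DAPI and expressed as a per-plate z-score; values are the mean of biological triplicates.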
SMILES,phospho-S6 immunofluorescence (z-score) (co-treatment: GDC0941 450 nM),phospho-S6 immunofluorescence (z-score) (co-treatment: lapatinib 1 uM),phospho-S6 immunofluorescence (z-score) (co-treatment: vehicle)
CC(C)N(CCCCOCC(=O)O)c1cnc(-c2ccccc2)c(-c2ccccc2)n1 (compound 10 µM),1.34,1.89,0.56
CCOC(=O)O[C@]1(C(=O)OCCl)CC[C@H]2[C@@H]3CCC4=CC(=O)C=C[C@]4(C)[C@H]3[C@@H](O)C[C@@]21C [Loteprednol Etabonate] (compound 10 µM),-0.86,0.31,-1.08
O=C(c1ccc(OCCCc2c[nH]cn2)cc1)C1CC1 [Ciproxifan (maleate)] (compound 10 µM),-0.58,-0.62,0.21
Cc1ccc(-c2n[nH]c3c2C(c2cccc(O)c2)N(c2ccc(C(=O)O)cc2)C3=O)cc1 (stereo unspecified) (compound 10 µM),0,0.5,-0.12
CN1CCCC(n2nc(Cc3ccc(Cl)cc3)c3ccccc3c2=O)CC1 (stereo unspecified) [Azelastine (hydrochloride)] (compound 10 µM),0.6,-0.25,0.16
Clc1ccc2nsnc2c1NC1=NCCN1 [Tizanidine (hydrochloride)] (compound 10 µM),1.42,-0.07,0.54
N=C(N)NCCCCN [Agmatine (sulfate)] (compound 10 µM),0.88,-0.16,0.73
O=C(NCCCN1CCC2(CC1)OCc1ccccc12)[C@H]1CCCN1Cc1ccccc1 (compound 10 µM),-1.61,-1.57,-0.4
Cc1ccc(C(=O)Nc2ccc(S(=O)(=O)O)c3cc(S(=O)(=O)O)cc(S(=O)(=O)O)c23)cc1NC(=O)c1cccc(NC(=O)Nc2cccc(C(=O)Nc3cc(C(=O)Nc4ccc(S(=O)(=O)O)c5cc(S(=O)(=O)O)cc(S(=O)(=O)O)c45)ccc3C)c2)c1 [Suramin (sodium salt)] (compound 10 µM),0.54,1.39,-0.09
CCCCc1oc2ccc(NS(C)(=O)=O)cc2c1C(=O)c1ccc(OCCCN(CCCC)CCCC)cc1 [Dronedarone] (compound 10 µM),-3.7,-8.99,-9.98
CN1CCC(=C2c3ccccc3CCc3cccnc32)CC1 [Azatadine (dimaleate)] (compound 10 µM),0,0.29,-0.32
Nc1ncnc2c1ncn2C1CCCO1 (stereo unspecified) (compound 10 µM),0.45,-0.67,-0.21
O=C(Nc1cccc2c(=O)cc(-c3nnn[nH]3)oc12)c1ccc(OCCCCc2ccccc2)cc1 [Pranlukast (hemihydrate)] (compound 10 µM),1.61,1.07,0.31
OCCOCCN1CCN(C2=Nc3ccccc3Sc3ccccc32)CC1 [Quetiapine (fumarate)] (compound 10 µM),-0.84,0.29,-0.03
CN1[C@@H]2CC[C@H]1C[C@@H](OC(=O)c1c[nH]c3ccccc13)C2 [Tropisetron (Hydrochloride)] (compound 10 µM),0.95,-0.2,-0.04
C[C@@H](OC[C@@]1(c2ccccc2)CC[C@]2(CCC(=O)N2)CN1)c1cc(C(F)(F)F)cc(C(F)(F)F)c1 [Rolapitant] (compound 10 µM),-4.35,-3.8,-0.65
Clc1ccc(CCCOCCCN2CCCCC2)cc1 [Pitolisant (hydrochloride)] (compound 10 µM),0.75,-0.69,-0.12
